# Compounds with a hit are over-represented: about 9.7% of the library has one in this group of screens.
# A340 absorber: compound light absorbance at 340 nm, profiling panel, artefact control, biochemical, MLSMR library, data from PS, PMK, MK assays | compound absorbance at 340 nm, fold over control | fold change at 10 µM | 65,000 tested, under 10 active;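 active = at 10 µM dose, initial 340 nm absorbance at least 2 fold that of control wells; inactive = change under 2 fold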;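 also: initial absorbance extrapolated from kinetic A340 decline of NADH oxidation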
# M1 ag: M1 muscarinic receptor agonists, primary screen, CHO-M1 cells, Fluo-4 calcium, agonist mode; Muscarinic acetylcholine receptor M1; Fluo-4 calcium fluorescence; hits give high values; B-score at 10 µM; hit rate 3% among 64,000; AID 626, 2007;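 active = fluorescence rise, raw or as B-score row- and column-corrected plate score, outside the 99.7% band of its plate's samples, either direction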
# Fluor 339 460: intrinsic fluorescence of library compounds, ex339/em460 – biochemical, MLSMR library, data from DPM-DC assay, artefact control, profiling panel | compound autofluorescence, ex339/em460 nm, NADH buffer; hits give high values; 1 = no-compound wells, NADH background | hit rate 5.5% among 65,000 | AID 709, 2007 | fluorescence fold increase at 10 µM;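 active = at 10 µM, mean starting fluorescence two-fold or more over control wells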;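 also: signal is the first read of a kinetic run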
# M1 antagonist: antagonists of rat M1 muscarinic receptor. Muscarinic acetylcholine receptor M1 (Rattus norvegicus), P08482. CHO-M1 cells, Fluo-4 calcium, ACh EC80 antagonist mode; hits give low values. B-score at 10 µM. hit rate 3.4% among 64,000. AID 628, 2007;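 active = calcium fluorescence response, raw or row-and-column corrected B-score, differing from the plate sample mean either way at a set confidence level, mostly lower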
# Target sequence (P08482 whole entry, looked up): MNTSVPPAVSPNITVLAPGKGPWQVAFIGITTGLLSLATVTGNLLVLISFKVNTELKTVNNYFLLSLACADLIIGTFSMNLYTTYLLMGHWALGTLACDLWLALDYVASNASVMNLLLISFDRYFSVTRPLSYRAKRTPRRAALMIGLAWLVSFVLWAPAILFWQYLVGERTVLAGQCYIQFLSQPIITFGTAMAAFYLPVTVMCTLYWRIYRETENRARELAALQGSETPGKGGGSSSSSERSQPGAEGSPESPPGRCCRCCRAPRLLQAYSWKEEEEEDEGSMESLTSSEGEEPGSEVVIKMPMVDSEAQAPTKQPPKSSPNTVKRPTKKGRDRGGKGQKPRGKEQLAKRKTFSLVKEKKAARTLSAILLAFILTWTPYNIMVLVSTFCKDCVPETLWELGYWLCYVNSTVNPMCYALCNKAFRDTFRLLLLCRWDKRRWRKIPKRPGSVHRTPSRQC
# BAP1 inh: inhibitors of BAP1 deubiquitinase, primary screen, biochemical, Ub-AMC fluorescence, kinetic; Ubiquitin carboxyl-terminal hydrolase BAP1 (Homo sapiens), Q92560; recombinant BAP1, Ub-AMC hydrolysis fluorescence kinetic; hits give low values; calls only at 20 µM; hit rate 0.48% among 72,000; AID 436, 2006;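 active = activity remaining at or below 50% of control, provided the compound also passes the data quality filters; inactive = the rest, including low values that fail the filters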;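 also: 100% = DMSO wells rate and 0% = substrate alone blank rate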
# WNV NS2B-NS3 inh: inhibitors of WNV NS2B-NS3 protease, primary screen, biochemical, fluorogenic substrate | Genome polyprotein (West Nile virus), P06935 | fluorogenic substrate Ex360/Em465; hits give low values | z-score (no concentration beside the values) | hit rate 0.18% among 65,000 | AID 577, 2007; in the data active = z-score below about -3
# M1 antag confirm: rat M1 muscarinic receptor antagonists, confirmation, CHO cells, Fluo-4 calcium, duplicate. shares compounds with M1 antagonist. ACh EC80 antagonism; hits give low values. calcium response (max-min fluorescence) at 10 µM. hit rate 43% among 1,700;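 active = calcium response below the same-plate mean of wells given acetylcholine alone at its 80%-effect dose, minus 3 SD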;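 also: raw fluorescence intensity difference in arbitrary instrument units and not normalized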
# mGluR4 antag: human mGluR4 response to M1 antagonist hits, M1 allosteric modulator project, cell-based, antagonist mode, secondary assay 1; shares compounds with M1 antagonist; CHO-mGluR4 calcium flux, Fluo-4 fluorescence, glutamate EC80; hits give low values; fluorescence response (max-min) at 10 µM; hit rate 0.9% among 1,700; AID 678, 2007;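 active = fluorescence response below the plate's average for near-maximal glutamate wells, less 3 SD of those wells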;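 also: raw unnormalized fluorescence span taken in the window right after glutamate addition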
# Starred values were filed as active, the others as inactive; i = inactive; nt = not tested or not shown.
SMILES,A340 absorber,M1 ag,Fluor 339 460,M1 antagonist,BAP1 inh,WNV NS2B-NS3 inh,M1 antag confirm,mGluR4 antag
O=C(Nc1ccc(NC(=O)c2ccco2)c(Cl)c1)c1cccc(F)c1,nt,nt,nt,nt,i,nt,nt,nt
CCn1c(CC(C)C)n[nH]c1=S,1.01,-0.224,1.07,0.0243,i,-0.29,nt,nt
Cn1c(=O)[nH]c(=O)c2c1nc(N1CCCCCC1)n2Cc1ccccc1,nt,nt,nt,nt,i,nt,nt,nt
CCC(Sc1ncnc2c1nnn2-c1ccc(F)cc1)C(=O)OC (stereo not given),1,-0.127,1.02,-2.77*,i,0.09,640,243
Cc1nn2c3ccccc3nc2n1CCN1CCCCC1,nt,nt,nt,nt,i,nt,nt,nt
O=C(Nc1ccc(Cl)cn1)c1ccc(I)cc1,nt,nt,nt,nt,i,nt,nt,nt
O=C(CN1C2=NCCN2c2ccccc21)C12CC3CC(CC(C3)C1)C2,1.03,-0.289,1.07,-9.33*,i,-0.87,337*,153
O=C1CC(N2CCN(c3ccc(S(=O)(=O)N4CCOCC4)cc3)CC2)C(=O)N1Cc1ccccc1 (stereo not given),1.05,0.262,1.16,-3.41*,i,-0.52,607*,186
COc1ccc(NC(=O)c2cccnc2Cl)c(OC)c1,nt,nt,nt,nt,i,nt,nt,nt
N#Cc1c(NCc2ccccc2)ccnc1NCc1cccnc1,0.99,-0.0798,1.04,-4.26*,i,0.15,441*,262
c1ccc(-c2cc3c(N4CCOCC4)ncnc3s2)cc1,1.09,-0.375,1.95,-2.59*,i,-0.53,497,214
O=C1c2ccc([N+](=O)[O-])cc2C(=O)N1C1C(=O)N(c2ccc(Br)cc2)C1c1ccc2c(c1)OCO2 (stereo not given),nt,nt,nt,nt,i,nt,nt,nt
O=c1c2c(nc3nc(CCc4ccccc4)[nH]n13)CCC2,0.99,0.00647,1.04,0.21,i,0.72,nt,nt
CCCc1[nH]nc2c1C(Cc1ccccc1)C(C#N)=C(N)O2 (stereo not given),1.03,0.302,1.16,-2.25*,i,-1.64,642,239
CCOC(=O)c1nn2c(C(F)(F)F)cc(-c3ccc(Br)cc3)nc2c1Br,nt,nt,nt,nt,i,nt,nt,nt
O=C(c1cc(-c2ccco2)on1)N1CCN(C(c2ccccc2)c2ccccc2)CC1,1.01,-1.48,1.09,-2.75*,i,-1.22,458,170
CCC(C)(C)n1nnnc1C(c1cc2cc(OC)ccc2[nH]c1=O)N1CCc2ccccc21 (stereo not given),0.99,0.229,1.09,-16.3*,i,-0.3,486,198
COc1ccccc1NC(=O)c1cc2ccc(O)cc2o/c1=N\O,1.06,0.412,1.54,-0.207,i,-0.22,nt,nt
CCOC(=O)N1CCN(C(=O)CN(c2cccc(C(F)(F)F)c2)S(=O)(=O)c2ccccc2)CC1,1.02,0.382,1.04,0.708,i,0.31,nt,nt
CCOC(=O)CSc1nnc(CNC(=O)c2ccc(S(=O)(=O)N3CCCC3)cc2)n1C,0.99,1.35,1.02,-1.23*,i,-1.11,426,204
COc1ccccc1N1CCN(C(=O)C2c3ccccc3Oc3ccccc32)CC1,1,-0.207,1.05,-1.33*,i,-0.17,573,274
COCCn1c(=N)c(C(=O)NCCc2ccccc2)cc2c(=O)n3cccc(C)c3nc21,1.09,-0.0821,2.5*,-4.65*,nt,2.48,194*,236
O=C(Nc1ccc(S(=O)(=O)Nc2nccs2)cc1)C1CCCCC1,1.04,0.723,1.12,-13.3*,i,-0.31,682,209
CCOCCCNS(=O)(=O)c1ccc2c(c1)CCN2C(C)=O,1.05,-1.44,1.11,0.0568,i,-0.74,nt,nt
COC(=O)/C=c1/s/c(=C(\C#N)C(=O)NCc2ccco2)n(-c2ccccc2)c1=O,1.03,0.777,1.08,-2.23*,i,-0.34,669,218
SMILES,A340 absorber,M1 ag,Fluor 339 460,M1 antagonist,BAP1 inh,WNV NS2B-NS3 inh,M1 antag confirm,mGluR4 antag
CCOC(=O)N1CCN(C(=O)c2oc3ccc(S(=O)(=O)N4CCCCCC4)cc3c2C)CC1,0.97,-0.151,1.12,-1.96*,nt,nt,598,236
c1ccc(-c2nnc(N3CCN(c4ccccn4)CC3)c3ccccc23)cc1,1.05,1.41,1.09,-4.83*,i,-1.29,358*,171*
Cc1cc(C)nc(NC2=NCCN2C(=O)Nc2ccc(Cl)c(Cl)c2)n1,1.04,-0.728,1.01,-4.09*,nt,0.14,475,217
Cn1c(-c2ccc3c(c2)OCO3)cnc1NCc1ccccc1,1,0.0775,1.07,-5.3*,i,-0.18,295*,182
COc1ccc(-c2cc(C(=O)N3CCN(C(c4ccccc4)c4ccccc4)CC3)no2)cc1,1,-1.77,1.1,0.0546,nt,0.86,nt,nt
CCCCOc1ccc(OC(=O)c2cncc(Br)c2)cc1,nt,nt,nt,nt,i,nt,nt,nt
COC(=O)c1ccc(CSc2ccc3nnc(-c4cccc(F)c4)n3n2)o1,1.03,-0.257,1.45,-9.18*,i,-0.2,216*,205
COC(=O)c1cc(Br)ccc1-c1ccc(/C=N/n2nnnc2N)o1,1.02,1.85,1.1,-5.02*,i,-1,450,206
CCOC(=O)c1c(C)[nH]c(C(=O)CSc2nc(C)nc3c2cnn3-c2ccccc2)c1C,nt,nt,nt,nt,i,nt,nt,nt
CCOC(=O)N1CCN(C(=O)c2ccc3c(=O)n(CCc4ccccc4)c(=O)[nH]c3c2)CC1,1.01,-0.982,1.22,-5.1*,i,1.07,296*,246
Cc1c(C(=O)NCc2cccnc2)oc2ccc(S(=O)(=O)N3CCCCCC3)cc12,1.01,-0.733,1.09,-1.64*,nt,-1.4,617,268
O=C(c1ccccc1Cl)N1CCN(c2ccc([N+](=O)[O-])cc2C(F)(F)F)CC1,nt,nt,nt,nt,i,nt,nt,nt
CC[N+](C)(CC)CCOC(=O)C(O)(c1ccccc1)C1CCCCC1 (stereo not given),0.99,-0.391,1.05,-16.1*,i,0.09,10*,213
CCSc1nccc(Nc2ccccc2)c1C#N,nt,nt,nt,nt,i,nt,nt,nt
Cc1cc(OCC(=O)Nc2ccccc2)ccc1Br,nt,nt,nt,nt,i,nt,nt,nt
Cc1ccccc1N(CCN1C(=O)c2cccc3c(N4CCCCC4)ccc(c23)C1=O)C(=O)c1ccc(S(=O)(=O)N(C)C)cc1,nt,nt,nt,nt,i,nt,nt,nt
Cc1c(C(=O)N(C)Cc2ccccc2)oc2ccc(S(=O)(=O)N3CCCC3)cc12,1.04,2.54,1.12,-2.33*,nt,-0.1,590,249
Cc1cc(C)n(-c2ccc(N3CCOCC3)nn2)n1,0.98,0.536,1.07,-0.432,i,0.38,nt,nt

# High-throughput results from PubChem BioAssay.
